This passage reports growth results from PubChem BioAssay (NCI).

SMILES strings stand for the structures. The panel holds about 83,000 compounds, 20% with a hit somewhere; the sample as a whole holds those more often.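 48-hour exposure, single concentration, 96-well plates; percent growth endpoint where 0 means no net growth. Active: below 10.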 Values without a mark were called inactive. Active and inactive are the calls of the source.

Among the test systems are NCI-H23 lung; NCI-H226 lung; NCI-H322M lung; HOP-62 NSCLC; NCI-H460 lung; HOP-92 NSCLC; NCI-H522 lung; A549/ATCC NSCLC; 786-0 renal; COLO 205 colon.
Assay in all cases: NCI-60 one-dose screen, 48 h (100 = growth as untreated, 0 = no growth, -100 = all killed)
Settings in all cases: 10 µM

As to `Cc1ccc(-n2nnc3c(sc4ccccc43)c2=O)cc1`, the growth in the experiment with NCI-H23 lung was 70.3%; with NCI-H226 lung it was 46.9%; in the experiment on NCI-H322M lung it was 38.8%; in the experiment with HOP-62 NSCLC, 31.6%; in the experiment on NCI-H460 lung it was 18.3%; with HOP-92 NSCLC, 6.27% (active). Also, the growth with NCI-H522 lung is 58.6%; in the experiment on A549/ATCC NSCLC, 35.3%; in the experiment on 786-0 renal, 24.4%; in the experiment with COLO 205 colon, 44%.
For the compound `C[N+]1=C(/C=C/c2ccc(I)cc2)C(C)(C)c2ccccc21`, the growth in the experiment with NCI-H23 lung is 82%; in the experiment on NCI-H226 lung it was 104%; in the experiment with NCI-H322M lung, 89.1%; in the experiment with HOP-62 NSCLC, 108%; in the experiment with NCI-H460 lung, 103%; in the experiment with HOP-92 NSCLC it was 65%. The growth in the experiment on NCI-H522 lung was 68.8%; in the experiment on A549/ATCC NSCLC it was 109%; with 786-0 renal, 97.4%; in the experiment with COLO 205 colon it was 95%.
As to `COc1ccc(/C=C(\c2cc(OC)c(OC)c(OC)c2)c2nnc(-c3cccs3)o2)cc1`, the growth with NCI-H23 lung is 76.1%; in the experiment on NCI-H226 lung, 92.5%; in the experiment with NCI-H322M lung, 82.7%; with HOP-62 NSCLC, 41.3%; in the experiment on NCI-H460 lung it was 72.7%; in the experiment on HOP-92 NSCLC, 34.8%. Further, the growth was 43.7% in the experiment on NCI-H522 lung, 77.5% in the experiment with A549/ATCC NSCLC, 48.9% in the experiment with 786-0 renal and 112% with COLO 205 colon.
Regarding `O=NN(CC(=O)N/N=C/C=C\c1ccccc1)CC(=O)N/N=C/C=C/c1ccccc1`, the growth is 112% with NCI-H23 lung; 90.7% with NCI-H226 lung; 91.2% in the experiment with NCI-H322M lung; 69.6% with HOP-62 NSCLC; 99.3% in the experiment with NCI-H460 lung; 60.6% in the experiment on HOP-92 NSCLC. The growth in the experiment with NCI-H522 lung is 95.5%; with A549/ATCC NSCLC, 97.3%; with 786-0 renal it was 110%; with COLO 205 colon it was 109%.
As to `CCCCCCCC/C=C/CCCCCCCCC1=NCCN1CCO`, the growth is 76.5% in the experiment on NCI-H23 lung; 86.9% with NCI-H226 lung; 55.5% in the experiment on NCI-H322M lung; 75.9% in the experiment with HOP-62 NSCLC; -34% (active) in the experiment with NCI-H460 lung; -5.31% (active) in the experiment with HOP-92 NSCLC. Besides, the growth is 76.7% with NCI-H522 lung, 77.5% in the experiment with A549/ATCC NSCLC, 75% in the experiment with 786-0 renal and 70.7% in the experiment on COLO 205 colon.
Turning to `CC1=CSC2=NC(c3ccc(Cl)c(Cl)c3)=CC(c3ccc(Cl)cc3)N12` (stereo not given), the growth in the experiment on NCI-H23 lung was 32.3%; in the experiment with NCI-H226 lung, 38.1%; in the experiment on NCI-H322M lung, -4.79% (active); in the experiment on HOP-62 NSCLC, 30.9%; with NCI-H460 lung it was 53.7%; with HOP-92 NSCLC it was -42.1% (active). Besides, the growth was -20.7% (active) with NCI-H522 lung, 51.1% in the experiment on A549/ATCC NSCLC, 22.3% in the experiment with 786-0 renal and 104% in the experiment on COLO 205 colon.
Turning to `Cc1cc(C)c2nc(C)c(C)[n+]([O-])c2c1`, the growth is 97.1% in the experiment on NCI-H23 lung; 103% in the experiment on NCI-H226 lung; 94.7% in the experiment with NCI-H322M lung; 73.4% in the experiment with HOP-62 NSCLC; 115% in the experiment with NCI-H460 lung; 93.4% in the experiment on HOP-92 NSCLC. Moreover, the growth in the experiment on NCI-H522 lung was 85.2%; with A549/ATCC NSCLC, 68.6%; in the experiment on 786-0 renal it was 103%; in the experiment with COLO 205 colon it was 111%.
Regarding `COC(=O)c1c(C)nc(Nc2nc3ccccc3s2)nc1-c1ccc(Cl)cc1Cl`, the growth is 103% in the experiment on NCI-H23 lung; 102% in the experiment on NCI-H226 lung; 106% in the experiment on NCI-H322M lung; 97% with HOP-62 NSCLC; 106% with NCI-H460 lung; 107% in the experiment on HOP-92 NSCLC. Further, the growth in the experiment with NCI-H522 lung was 96.1%; in the experiment on A549/ATCC NSCLC, 107%; in the experiment with 786-0 renal it was 104%; with COLO 205 colon it was 110%.
As to `S=c1c2ncccc2c(-c2ccccn2)nn1Cc1ccccn1`, the growth in the experiment with NCI-H23 lung is 90.6%; in the experiment on NCI-H226 lung it was 104%; in the experiment on NCI-H322M lung it was 102%; in the experiment with HOP-62 NSCLC, 85.3%; in the experiment on NCI-H460 lung, 108%; with HOP-92 NSCLC, 94.7%. Besides, the growth in the experiment on NCI-H522 lung was 88.5%; in the experiment with A549/ATCC NSCLC, 81%; in the experiment on 786-0 renal it was 96.9%; with COLO 205 colon it was 92.8%.
`CC(=O)Oc1ccc(C2=Cc3ccc(OC(C)=O)cc3OC2C)cc1` (stereo not given): the growth with NCI-H23 lung is 49.3%; with NCI-H226 lung it was 82.9%; with NCI-H322M lung it was 98.2%; in the experiment with HOP-62 NSCLC, 81.8%; in the experiment with NCI-H460 lung, 33.7%; with HOP-92 NSCLC, 69.4%. The growth is 17.2% with NCI-H522 lung, 61.5% in the experiment with A549/ATCC NSCLC, 47.5% in the experiment on 786-0 renal and 102% in the experiment with COLO 205 colon.
Take `C=CCNCCCN1C(=O)c2ccc3c4c(ccc(c24)C1=O)C(=O)N(CCCNCC=C)C3=O`: the growth with NCI-H23 lung was -55.6% (active); in the experiment with NCI-H226 lung, -30.8% (active); in the experiment with NCI-H322M lung, -48.3% (active); with HOP-62 NSCLC it was -53% (active); with NCI-H460 lung, -56.7% (active); with HOP-92 NSCLC, -21.6% (active). Moreover, the growth in the experiment with NCI-H522 lung was -77.3% (active); in the experiment on A549/ATCC NSCLC, -73.6% (active); in the experiment with 786-0 renal it was -31% (active); with COLO 205 colon, -86.8% (active).
As for `Fc1ccc(Nc2ccnc(N3CCN(c4ccnc5cc(Cl)ccc45)CC3)n2)cc1`, the growth in the experiment with NCI-H23 lung is 44.5%; in the experiment with NCI-H226 lung, 54%; in the experiment on NCI-H322M lung, 65.5%; in the experiment on HOP-62 NSCLC, 62.8%; with NCI-H460 lung it was 38%; with HOP-92 NSCLC it was -7.36% (active). The growth with NCI-H522 lung was 43.4%; with A549/ATCC NSCLC, 25%; with 786-0 renal, 37.1%; in the experiment with COLO 205 colon, 34.7%.
With `O=c1oc2c3ccc4cnccc4c3[nH]c2c2ccccc12`, the growth in the experiment on NCI-H23 lung is 65%; in the experiment with NCI-H226 lung, 77.1%; in the experiment on NCI-H322M lung, 78.6%; with HOP-62 NSCLC, 70.8%; with NCI-H460 lung it was 5.33% (active); in the experiment on HOP-92 NSCLC, 49.2%. Further, the growth with NCI-H522 lung is -11.5% (active); in the experiment on A549/ATCC NSCLC it was 0.199% (active); in the experiment with 786-0 renal, 12.2%; in the experiment on COLO 205 colon it was -57.2% (active).
With `COc1cc(Cn2c(-c3ccccc3)c(Cl)c3c2-c2oncc2CC3)cc(OC)c1`, the growth in the experiment with NCI-H23 lung is 72.2%; with NCI-H226 lung, 109%; in the experiment with NCI-H322M lung it was 68.5%; with HOP-62 NSCLC, 102%; with NCI-H460 lung it was 46.3%; in the experiment on HOP-92 NSCLC it was 51.7%. Moreover, the growth in the experiment on NCI-H522 lung was 9.45% (active); in the experiment on A549/ATCC NSCLC, 53.5%; in the experiment on 786-0 renal it was 74.7%; with COLO 205 colon, 113%.
